# From PubChem
# ST2 inh – blocks human ST2 binding to IL-33; Q01638; AlphaLISA ST2-Fc/biotin-IL-33 interaction, 1 h; inhibition, % for hits at 17 µM; 78,000 tested, 2.3% active; AID 1259354; in the data active = inhibition above about 30%
# Target sequence (Q01638 whole entry, looked up): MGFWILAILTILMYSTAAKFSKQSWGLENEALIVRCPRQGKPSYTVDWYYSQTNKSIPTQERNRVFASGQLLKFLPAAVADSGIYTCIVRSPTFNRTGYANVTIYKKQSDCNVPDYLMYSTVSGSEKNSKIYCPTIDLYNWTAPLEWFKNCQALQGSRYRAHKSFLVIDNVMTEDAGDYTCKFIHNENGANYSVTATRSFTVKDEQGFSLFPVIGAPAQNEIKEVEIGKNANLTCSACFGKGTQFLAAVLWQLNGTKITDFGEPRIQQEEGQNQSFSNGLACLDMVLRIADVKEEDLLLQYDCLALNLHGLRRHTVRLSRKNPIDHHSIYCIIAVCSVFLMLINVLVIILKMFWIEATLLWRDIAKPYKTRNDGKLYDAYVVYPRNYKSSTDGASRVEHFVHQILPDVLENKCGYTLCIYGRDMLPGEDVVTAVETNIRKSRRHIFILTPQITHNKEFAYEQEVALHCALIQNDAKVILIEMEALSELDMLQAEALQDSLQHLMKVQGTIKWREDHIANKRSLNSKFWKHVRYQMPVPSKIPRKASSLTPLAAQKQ
# Numbers without * were called inactive; i = inactive. This is one part of a sample in which hits are shown more often than they occur.
SMILES,ST2 inh
COc1ccc(/C=c2/sc3nc(-c4ccc(Cl)cc4)nn3c2=O)c(OC)c1,i
COc1cccc(C(=O)Nc2cccc(OCc3cc(=O)n4ccc(C)cc4n3)c2)c1,i
FC(F)(F)C1CN(c2ccc(-c3ccccc3)nn2)CCO1 (centres undefined),96%*
COCc1noc(-c2ccc(N3CCCOCC3)nc2)n1,i
CC1(C)CC(=O)C2=C(C1)Nc1c(c(=O)[nH]c(=O)n1Cc1ccccc1)C2c1ccc(O)cc1 (centres undefined),i
O=C(O)c1ccc(CN2CC[C@H](c3nnc(-c4ccccc4F)o3)C2)cc1,i
N#Cc1c(N)n(CCN2CCOCC2)c2nc3ccccc3nc12,36%*
CCOC(=O)N1CCN(C(=O)c2ccc(N3CCC(NCCc4cccs4)CC3)cc2)CC1,i
Cc1ccccc1C(=O)Nc1ccnn1C1CCN(C(=O)C2CC23CCCC3)CC1 (centres undefined),i
CCN(CC)CCCNC(=O)C1(O)c2ccccc2NC(=O)N1c1ccc(Cl)c(Cl)c1 (centres undefined),i
CCCC(=O)Nc1cc(C)ccc1OCc1cc(=O)n2oc(C)cc2n1,i
Cn1c(=O)cc2c3c(c(Br)ccc31)C(=O)c1ccccc1-2,i
CS(=O)(=O)c1ccc(CN2C[C@H](O)C[C@H]2c2nc(-c3ccc(F)cc3)no2)cc1,i
O=C(c1cnn2ccccc12)N1C[C@@H]2C[C@H](C1)[C@@H]1CCCC(=O)N1C2,i
CC1=NN(c2cccc(Br)c2)C(=O)/C1=C\c1ccc(N(C)C)cc1,i
C[C@H]1[C@H](C(=O)O)C[C@H](C(=O)O)C1(C)C,i
CCN(CC)C(=O)CNS(=O)(=O)c1cccs1,i
O=C(O)c1ccc(CNCc2cccc(OCc3ccccc3)c2)cc1,i
Cc1ccc(S(=O)(=O)N2CCN(S(=O)(=O)c3ccc(C)c([N+](=O)[O-])c3)C2)cc1,i
c1cn(-c2ccc(-c3noc([C@@H]4CCCN4)n3)cn2)cn1,i
Cc1ccc(C(=O)Nc2ccc(S(N)(=O)=O)cc2)o1,i
O=C1c2ccccc2C(=O)c2c1nc1n2CCOC1,i
O=C(NC1CCCCC1)C(c1ccccc1)c1ccccc1,i
CCN(CC)C(=O)CCc1nc(-c2ccc(C)cc2)no1,i
Cn1nc(-c2ccccn2)c2c1NC(=O)CC2c1cc(C#CCO)cs1 (centres undefined),i
SMILES,ST2 inh
CC(CN(C)c1nc(-c2cccnc2)nc2c1cnn2C)N1CCOCC1 (centres undefined),i
COc1ccccc1Cc1nc(-c2ccc([N+](=O)[O-])cc2)no1,30%*
O=C1NC(=O)c2cc(Nc3ccccc3)c(Nc3ccccc3)cc21,i
O=C(Nc1ccc(F)cc1)C1CCCN(S(=O)(=O)c2cnc[nH]2)C1 (centres undefined),i
CCOc1ccc2c(=O)c(-c3ccccc3)c(C)oc2c1C,i
Cn1c(C(O)(c2ccccc2)c2nc3ccccc3n2C)nc2ccccc21,i
CN(C)c1ccc(CN2CCc3ccccc3C2)cc1,31%*
Cn1cc(C(=O)N2CCN(c3ccccn3)CC2)c2c3ccccc3n(C)c2c1=O,i
COc1ccc(C(=O)N[C@H]2CC[C@]3(C)CCC([C@H](C)C(=O)N(C)Cc4cccnc4)[C@H](O)[C@H]3[C@@H]2C)cc1 (some centres undefined),53%*
CCN(C)C(=O)c1ccc(-c2cc(N)nc3[nH]ccc23)nc1,i
COc1ccccc1NS(=O)(=O)c1ccc2[nH]c(=O)sc2c1,i
Cn1ccnc1SCCNC(=O)c1cn(CC2COc3ccccc3O2)nn1 (centres undefined),i
CCCOc1ccc(C(=O)N2CCCCC2)cc1OC,i
COC(=O)c1cc2n(n1)CCCN(C(=O)c1ccccc1-n1cncn1)C2,i
O=S(=O)(NCCn1ccc2ccccc21)c1ccc(Br)cc1,i
COc1ccccc1Cc1noc(/C=C/c2ccccc2Cl)n1,i
O=C(O)CSc1nnnn1-c1ccccc1,i
Cc1ccc([N+](=O)[O-])cc1N1C(=O)/C(=C\c2ccccc2)N=C1c1ccccc1,40%*
O=C(CN(c1ccc(Cl)c(C(F)(F)F)c1)S(=O)(=O)c1ccccc1)NCC1CCCO1 (centres undefined),i
COc1cccc(C=Nc2ccc(S(=O)(=O)Nc3cc(C)on3)cc2)c1O,i
COc1cc(/C=C2/C(=O)N(c3ccccc3)N=C2C)ccc1OCCOCCOc1ccccc1,45%*
CC(=O)c1cccc(NC(=O)O[C@@H]2CO[C@H]3[C@@H]2OC[C@@H]3NS(=O)(=O)c2ccc3ccccc3c2)c1,i
COc1cc(/C=C2\C(=O)N(c3ccc(Cl)c(C(=O)O)c3)N=C2C)c([N+](=O)[O-])cc1OC,64%*
COc1ccc(CCNC(=O)c2cnccn2)cc1OC,i
CCCOc1ccc2oc(=O)c3c(c2c1)CCCN3C(=O)CN1CCN(C(=O)c2ccco2)CC1,i
SMILES,ST2 inh
CNC(=O)c1ccc(CNC(=O)c2cccc(-c3ccccc3OC)c2)o1,i
CSc1ccccc1C(=O)N1CCC(C(Cc2ccccc2)N(C)C(=O)c2ccoc2C)CC1 (centres undefined),i
COc1ccc(C(=O)c2nc3ccccc3n2C)cc1,i
Clc1ccc(-n2ncc3c(NCc4cccnc4)ncnc32)cc1,i
NC(=O)c1ccc(C(=O)c2ccc([N+](=O)[O-])cc2)cc1,i
O=C1C(=C(c2ccccc2)c2ccccc2)C(=O)c2ccccc21,39%*
CCOC(=O)c1c[nH]c2ccc(F)cc2c1=O,i
N#C/C(=C\c1ccc(Cl)cc1)c1nc(-c2ccccc2)cs1,51%*
COc1ccc(Cl)cc1S(=O)(=O)NCCC12CC3CC(CC(C3)C1)C2,i
Cc1c(Cl)cccc1-n1ncnc1-c1cccc([N+](=O)[O-])c1,35%*
O=C(O)COc1ccc(C=C2C(=O)c3ccccc3C2=O)cc1Cl,i
Cc1cccn2c(=O)c3cc(C(=O)Nc4ccc(Br)cc4)sc3nc12,i
COc1ccc(N(CC(=O)Nc2ccc(Br)c(C)c2)S(C)(=O)=O)c(OC)c1,i
CN1CCC(N2C[C@H](O)C[C@H]2c2nc(-c3ccc(F)cc3)no2)CC1,i
CCCC(=O)Nc1ccc(Nc2nc(C)cc(Nc3ccccc3)n2)cc1,31%*
Cc1cc(C)nc(NS(=O)(=O)c2ccc(NC(=O)c3ccc(-c4ccccc4)cc3)cc2)n1,i
CCCn1cnc2cc(NCc3cccs3)ccc21,i
O=C(CCc1ccccc1)Nc1c[nH]c(=O)[nH]c1=O,i
OCCC1CN(Cc2cccc3cnccc23)CCN1C1CCCCC1 (centres undefined),i
O=C1Nc2cc(Cl)c(Cl)cc2N(O)N1c1ccc([N+](=O)[O-])cc1,i
